The values below come from the supplement of paper PMC12350171.

Counter-ions that a name gives are not always drawn. Unmarked numbers belong to inactive results.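 How the source made its calls: active = AUC significantly below DMSO controls by Student t-fit with adjusted P under 0.01; inactive = not significantly reduced.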

This assay deals with Haemophilus parainfluenzae. The assay can be described thus: growth AUC normalised to DMSO control (fraction of control); higher = less growth inhibition, active = hit call of the paper. The note with it: 20 µM. The procedure, abridged:
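Hemin and NAD were added to the medium for Haemophilus parainfluenzae. All pathogens, after two anaerobic passages, were inoculated at a starting OD578 of 0.01 into pre-reduced mGAM plates with 20 μM compound and 1% DMSO under breathable seals, and OD578 was read hourly for 24 h in three biological replicates. AUC of each growth curve was obtained with the trapezoidal rule up to the exponential-to-stationary transition and normalised to DMSO controls from the same plate.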
Take `Nc1nc2ccc(OC(F)(F)F)cc2s1` [Riluzole hydrochloride]: the “growth AUC normalised to DMSO control” value is 1.01.
The result for `NC(=O)c1cccnc1` [Nicotinamide] reads 1.04; that for `c1ccc2c(CC3=NCCN3)cccc2c1` [Naphazoline hydrochloride], 1.01.
For `C[C@@H]1[C@H](O)[C@@H](C)/C=C/C=C/C=C/C=C/C=C/C=C/C=C/[C@H](O[C@@H]2O[C@H](C)[C@@H](O)[C@H](N)[C@@H]2O)C[C@@H]2O[C@](O)(C[C@@H](O)C[C@@H](O)[C@H](O)CC[C@@H](O)C[C@@H](O)CC(=O)O[C@H]1C)C[C@H](O)[C@H]2C(=O)O` [Amphotericin B] the value was 1.09.
The result for `C1N2CN3CN1CN(C2)C3` [Methenamine] reads 1.05.
In the case of `CN1CCCN=C1/C=C/c1cccs1` [Pyrantel tartrate], the “growth AUC normalised to DMSO control” value is 0.978.
The result for `Cc1cccc(C)c1NC(=O)C1CCCCN1C` (stereo unspecified) [Mepivacaine hydrochloride] reads 1.07; that for `CCCCCCCCNC(C)C(O)c1ccc(SC(C)C)cc1` (stereo unspecified) [Suloctidil], 0.986.
Turning to `NC(=O)c1ncn([C@@H]2O[C@H](CO)[C@@H](O)[C@H]2O)n1` [Ribavirin], the “growth AUC normalised to DMSO control” value was 1.
The result for `CCCNC(C)C(=O)Nc1ccccc1C` (stereo unspecified) [Prilocaine hydrochloride] reads 1.01; that for `CC(=O)OCC(=O)[C@@]1(O)[C@H](C)C[C@H]2[C@@H]3CCC4=CC(=O)C=C[C@]4(C)[C@@]3(F)[C@@H](O)C[C@@]21C` [Dexamethasone acetate], 1.03.
